MsrA inhibitor = bovine MsrA inhibition; purified bovine MsrA, absorbance read-out; inhibition, % at 15.5 µM; 360,000 compounds, 0.75% hits; in the data active means inhibition above about 4.5%;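 further: 0% = vehicle wells with enzyme and 100% = reference inhibitor wells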
ABCB6 inh MLPCN = blocks the human ABCB6 transporter | Q9NP58 | K562-ABCB6 porphyrin accumulation, flow cytometry, 1 h; stronger effect = lower value | fluorescence ratio to DMSO, % at 10 µM | 360,000 compounds, 0.19% hits | AID 602162;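 active means fluorescence ratio to DMSO below 75%, the collection mean minus 3 SD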;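 further: signal is porphyrin accumulated inside mitochondria; 100% equals median channel fluorescence of DMSO control wells; lower ratio means ABCB6 inhibition with less porphyrin fluorescence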
Target sequence (Q9NP58 whole entry, looked up): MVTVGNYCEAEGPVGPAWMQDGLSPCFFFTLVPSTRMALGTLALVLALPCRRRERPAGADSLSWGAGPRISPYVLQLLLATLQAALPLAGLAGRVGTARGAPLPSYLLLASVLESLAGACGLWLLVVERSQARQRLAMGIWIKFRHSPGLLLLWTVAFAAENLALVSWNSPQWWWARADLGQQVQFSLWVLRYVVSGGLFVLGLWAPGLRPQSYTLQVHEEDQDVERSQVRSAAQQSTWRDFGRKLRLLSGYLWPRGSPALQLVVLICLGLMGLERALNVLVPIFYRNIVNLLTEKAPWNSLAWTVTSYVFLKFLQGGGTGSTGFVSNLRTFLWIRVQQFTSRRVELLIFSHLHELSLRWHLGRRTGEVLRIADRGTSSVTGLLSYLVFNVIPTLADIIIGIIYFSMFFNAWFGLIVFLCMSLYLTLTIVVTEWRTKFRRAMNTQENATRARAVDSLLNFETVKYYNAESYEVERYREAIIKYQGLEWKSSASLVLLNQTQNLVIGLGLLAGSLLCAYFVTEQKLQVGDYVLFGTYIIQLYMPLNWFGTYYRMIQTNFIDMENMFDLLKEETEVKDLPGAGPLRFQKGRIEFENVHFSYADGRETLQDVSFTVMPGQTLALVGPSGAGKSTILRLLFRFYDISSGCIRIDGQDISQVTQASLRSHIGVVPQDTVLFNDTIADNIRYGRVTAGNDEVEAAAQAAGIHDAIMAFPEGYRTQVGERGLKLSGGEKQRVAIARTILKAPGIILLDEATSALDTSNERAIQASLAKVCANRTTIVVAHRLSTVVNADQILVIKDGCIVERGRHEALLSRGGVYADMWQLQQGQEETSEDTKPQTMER
MsrA act = activates bovine MsrA enzyme | purified bovine MsrA, absorbance read-out | 360,000 compounds, 0.3% hits | activation, % at 10.6 µM; in the data active means activation above about 7.5%;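 further: 0% = vehicle and 100% = reference activator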
SMARCA2 activ = increases SMARCA2 function in MMTV reporter cells; MG213 cells, MMTV-luciferase reporter, dexamethasone, overnight; activation, % at 9.1 µM; AID 652017; 370,000 compounds, 1% hits; in the data active means activation above about 7.8%;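 further: 0% = vehicle wells and 100% = reference activator wells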
SMARCA2 conf = confirmation of SMARCA2 (BRM) function activators | AID 652260 | MG213 cells, MMTV-luciferase with dexamethasone, luminescence, overnight; MG213 cells expressing E1A, Rb sequestered; DMSO wells 0%, reference activator 100% | activation, % at 9.1 µM | 3,500 compounds, 30% hits | shares compounds with SMARCA2 activ;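 active means activation above its plate's cutoff, the mean activation of tested wells plus 3 SD, cut at about 7.9% in these data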
GAL4-VP16 Luc = activates GAL4-VP16 luciferase, flagging SMARCA2 activator hits; HEK293 GAL4-VP16 pG5luc reporter, luciferase luminescence; scaled: DMSO wells 0%, SAHA wells 100%; activation, % at 9.1 µM; 3,500 compounds, 41% hits; AID 686939; shares compounds with SMARCA2 activ;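 active means activation above the solvent-only control well mean plus 3 SD, averaged across control plates, cut at about 5.2% in these data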
* marks the source's active call; other numbers are inactive results; . = no result shown. The list is not random: actives were taken first. Their share in the collection is about 2.1%.

SMILES | MsrA inhibitor | ABCB6 inh MLPCN | MsrA act | SMARCA2 activ | SMARCA2 conf | GAL4-VP16 Luc
O=C(Nc1cccc(-c2ccc(N3CCOCC3)nn2)c1)c1ccccc1Cl | 0 | 99 | 1 | 11* | 14* | 10*
CC1CCN(S(=O)(=O)c2ccc3nc(-c4ccccn4)cc(C(=O)NCCN(C)Cc4ccccc4)c3c2)CC1 | -1 | 94 | -4 | 8.3* | 27* | 0
O=C(CSc1nccn1-c1ncc(C(F)(F)F)cc1Cl)c1ccc(Br)cc1 | . | 104 | -1 | . | . | .
Oc1ccc(/C=N/Nc2ccc(C(F)(F)F)cn2)c(O)c1 | 4 | 99 | -5 | -2 | . | .
O=C(Nc1ccccc1C(=O)NCc1ccccc1)C1=CSCCO1 | 0 | 97 | -3 | 12* | -2 | 1
Cc1ccc(CSCC(Nc2ccc(C(=O)O)cc2[N+](=O)[O-])C(=O)O)cc1 (stereo not drawn) | 1 | 96 | -2 | 9.0* | 0 | -1
Cc1ccc(CSc2nnc(-c3ccc(NS(=O)(=O)c4ccccc4)cc3)o2)cc1 | 0 | 102 | -2 | 11* | -2 | -1
O=C(Nc1cccc2ncccc12)c1ccc([N+](=O)[O-])o1 | 1 | 97 | -1 | 15* | 8.4* | 1
N#Cc1ccc(/C=C2\CC3(OC(=O)C4CCCCC4)CCCN2C3)cc1 (stereo not drawn) | . | . | . | -3 | . | .
Cc1cc(NS(=O)(=O)c2ccc(NC(=O)Cc3ccc(Cl)c(Cl)c3)cc2)on1 | . | . | . | -3 | . | .
Cc1ccc(NC(=O)C2C(C(=O)O)C3C=CC2C32CC2)cc1 (stereo not drawn) | 0 | 99 | -2 | 9.8* | -1 | 2
C#Cc1cccc(Nc2nc(NC(C)C)nc3ccsc23)c1 | 0 | 97 | 0 | -2 | . | .
CCOc1cc(/C=N/N=C2/NC(=O)C(CC(=O)O)S2)ccc1OCc1ccc(Cl)cc1Cl (stereo not drawn) | . | 100 | -1 | . | . | .
COC(=O)c1ccc2nc(-c3ccc(F)cc3)c(Cc3ccccc3C(F)(F)F)n2c1 | -1 | 127 | -2 | 9.1* | -1 | -1
c1ccc(Nc2nc3ccccc3n3cnnc23)cc1 | 3 | 101 | -2 | 4 | . | .
CN[C@H]1C[C@H]2c3[nH]c4cccc(-c5cccc(F)c5)c4c3CCN2C(=O)[C@H]1[C@H](C)O | . | . | . | -6 | . | .
Cc1occc1C(=O)NNC(=S)Nc1ccccc1 | -1 | 100 | -8 | 9.3* | 5 | 6.8*
COc1cc(/C=C/C(=O)OCC(=O)c2ccc[nH]2)cc(OC)c1OC | 0 | 97 | -2 | -2 | . | .
COC(=O)[C@]12C[C@H](CC(=O)NCCc3ccccc3OC)C(=O)N(Cc3cccc4ccccc34)C1=C[C@H](C(C)(C)C)O[C@@H]2C | . | . | . | -3 | . | .
CS(=O)(=O)c1ccc2nc(NC(=O)c3cccc([N+](=O)[O-])c3)sc2c1 | 4 | 100 | -12 | 3 | . | .
Cc1cc(C(=O)O/N=C(\N)c2ccncc2)ccc1[N+](=O)[O-] | -1 | 98 | -3 | 14* | 6 | 5.2*
COC(=O)[C@]12C[C@H](CC(=O)N3CCN(C(=O)c4ccco4)CC3)C(=O)N(Cc3ccco3)C1=C[C@H](C1CCCC1)O[C@@H]2C | . | . | . | -1 | . | .
COc1ccc(C(=O)NCC(=O)N2CCNC(=O)C2)cc1OC | -1 | 157 | -7 | 0 | . | .
Cc1ccc2nc(-c3cccc(Br)c3)c(Cc3ccsc3)n2c1 | 0 | . | . | 9.5* | 9.7* | 8.9*
O=c1ccc2nc3ccccc3sc-2c1 | 1 | 106 | -8 | -4 | . | .
SMILES | MsrA inhibitor | ABCB6 inh MLPCN | MsrA act | SMARCA2 activ | SMARCA2 conf | GAL4-VP16 Luc
COc1ccc(Cn2cc(CN3[C@@H](CC(C)C)COc4ccc(Cl)cc4S3(=O)=O)nn2)cc1 | . | . | . | -2 | . | .
CC1(C)CC(=O)C=C(Nc2ccccc2NC(=O)c2cccc(F)c2F)C1 | . | . | . | -3 | . | .
CC(/C=N/NC(=O)c1ccco1)=C\c1ccccc1 | 3 | 100 | -3 | 9.4* | 11* | 6.1*
O=C(Nc1cccc(OC(F)(F)F)c1)C1Cc2c(-c3ccc(Cl)cc3)ccnc2O1 (stereo not drawn) | 0 | 91 | -8 | -5 | . | .
O=C(/C=C/c1ccco1)NC(=S)Nc1cccc(C(=O)O)c1 | 1 | 97 | -2 | 8.4* | 6 | 1
O=C(N/N=C\c1ccccn1)c1ccccc1O | 3 | 98 | -9 | 13* | -10 | 11*
Nc1cc(OCc2ccccc2)ccc1OCc1ccccc1 | 0 | 99 | -4 | 9.4* | 3 | 7.8*
O=C(Nc1ccc2oc(-c3ccccc3Cl)nc2c1)c1cncc(Br)c1 | 0 | 94 | -6 | 8.1* | 0 | 5
Cc1ccc(C(=O)Nc2cccc(NC(=O)c3cccnc3)c2)cc1 | -1 | 85 | -1 | 1 | . | .
Cn1c(N)c(C(=O)COC(=O)c2ccc(Cl)c(S(=O)(=O)N3CCCCC3)c2)c(=O)n(C)c1=O | -1 | 101 | -5 | 12* | -1 | -2
COc1cc(/C=C2\SC(=S)N(Nc3ccccc3)C2=O)ccc1O | 0 | 216 | 1 | 8.2* | 7 | 11*
C=CCNC(=O)c1c(Cl)cnn1-c1ccc(C)cc1 | 0 | 100 | -11 | 12* | 6 | 5.4*
O=C(NCc1ccc(F)cc1)C(c1cccnc1)N(C(=O)c1csnn1)c1ccccc1 (stereo not drawn) | 1 | 103 | -1 | 9.0* | -4 | 0
CC1(C(=O)NS(=O)(=O)c2cccc(F)c2)CCN1C(=O)CCc1ccc(Cl)cc1Cl (stereo not drawn) | 0 | 97 | -2 | 4 | . | .
O=C1/C(=C/c2cccnc2)SC(=S)N1CCc1ccccc1 | 0 | 103 | -3 | 8.7* | 1 | 1
CCc1nnc(NC(=O)c2cccc(NC(=O)C(C)C)c2)s1 | -1 | 99 | -1 | 8.8* | 4 | 5.9*
CC(C)[C@H](NC(=O)CC1CCCC1)C(=O)N1CCC[C@H]1C(=O)NCCc1ccccc1Cl | -1 | . | . | -1 | . | .
Cn1nc([N+](=O)[O-])nc1S(C)(=O)=O | -1 | 97 | 2 | 52* | 49* | 0
CCOC(=O)c1c(C)[nH]c(C(=O)COC(=O)c2ccncc2)c1C | 0 | 101 | -1 | 2 | . | .
CCOc1ccc(-c2cc(C(=O)OC)c3n(c2=O)CCC3)cc1 | . | . | . | 0 | . | .
S=C(Nc1ccc(Cl)cc1)OC1CCC12CCC(c1ccccc1)CC2 (stereo not drawn) | . | . | . | 2 | . | .
CC1CCCN(C(=O)c2ccc3c(c2)OCCO3)C1 (stereo not drawn) | 0 | 96 | -1 | 9.9* | 1 | 5.5*
CCN(CC)C(=O)CC[C@@H]1CC[C@]2(CCCN(Cc3ccncc3)C2)O1 | . | . | . | -3 | . | .
C/C(=N\NC(=S)Nc1ccccc1C)C1Cc2ccccc2C(=O)O1 (stereo not drawn) | -1 | 90 | -5 | 4 | . | .
O=C(NC1CCCCN(Cc2cccc(Cl)c2)C1=O)c1ccc(COc2ccccc2)cc1 (stereo not drawn) | . | . | . | -7 | . | .
Cn1c(=O)[nH]c2c(Br)nccc21 | . | . | . | -2 | . | .
COC(=O)[C@]12C[C@H](CC(=O)N3CCOCC3)C(=O)N(CCc3ccc(OC)c(OC)c3)C1=C[C@H](COCc1ccccc1)O[C@@H]2C | . | . | . | -6 | . | .
COc1ccc(/C(N)=N/OC(=O)c2ccc3c(c2)OCO3)cc1OC | 0 | 101 | -2 | 12* | 9.7* | 17*
O=C([C@@H]1C[C@H]1c1ccccc1)N1CC[C@H]2[C@H](CCCN2Cc2ccccc2)C1 | . | . | . | 0 | . | .

Assay outcomes: PubChem, several laboratories
